Results: PubChem BioAssay AID624405 (Broad Institute, 2012)
About 250 (13%) of roughly 1,900 compounds were called active. Another 4% or so got no clear call; they are omitted.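 Rule for the calls: active = fitted curve reaches 40% rescue activity at or below the top valid dose, in every test run; inconclusive = test runs disagree, some active and some inactive; inactive = every run misses the threshold or moves the wrong way.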 The list is a sample of the results. Entries with a potency or affinity are not part of this list.

Experiment: suppressors of statin myotoxicity in myotubes, dose response, cell-based, C2C12 myotubes, ATP luminescence, cherry pick (AID 624405);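 note: myotubes are challenged with simvastatin at 10 µM to lower ATP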
Settings: C2C12 myotubes + simvastatin, 48 h, scaled: DMSO wells 0, geranylgeraniol wells 100; series mostly up to 19.5 µM; rescue activity (ATP increase): at the top concentration

| Structure (SMILES) | rescue activity (ATP increase) |
| --- | --- |
| C[C@H](CO)N1C[C@H](C)[C@@H](CN(C)C(=O)Nc2ccc(C(F)(F)F)cc2)OCCCC[C@H](C)Oc2ccc(NC(=O)Nc3cccc4ccccc34)cc2C1=O | -7.78% (inactive) |
| CC(=O)c1ccc(NC(=O)c2cc(-c3cccs3)on2)cc1 | -10.8% (inactive) |
| C=C[C@@H]1c2c(F)cccc2N(S(=O)(=O)c2ccc(C)cc2)[C@H](c2ccc(C(=O)OC)cc2)C1(C#N)C#N | -79.5% (inactive) |
| Cc1noc(C)c1NC(=O)N(C)C[C@@H]1OCCCC[C@@H](C)Oc2ccc(NS(=O)(=O)c3cn(C)cn3)cc2C(=O)N([C@H](C)CO)C[C@@H]1C | -3.29% (inactive) |
| C[C@@H]1CN([C@H](C)CO)C(=O)Cc2cc(NC(=O)Cc3cn(C)c4ccccc34)ccc2O[C@H]1CN(C)Cc1ccc2c(c1)OCO2 | 27.4% [at 21 µM] (inactive) |
| Cc1ccc(-c2nc(CS(=O)CC(=O)NC3CCCCC3)c(C)o2)cc1 (stereo not given) | 8.86% (inactive) |
| C[C@@H]1CN([C@H](C)CO)C(=O)Cc2cc(NS(=O)(=O)c3ccc(F)cc3)ccc2O[C@H]1CN(C)Cc1ccc2c(c1)OCO2 | 4.84% [at 10 µM] (inactive) |
| C[C@@H]1CN([C@@H](C)CO)C(=O)Cc2cc(NS(=O)(=O)c3ccc(Cl)cc3)ccc2O[C@H]1CN(C)Cc1ccc2c(c1)OCO2 | 26.1% (inactive) |
| C[C@@H]1CN([C@H](C)CO)C(=O)c2cc(NC(=O)CCC(F)(F)F)ccc2O[C@@H](C)CCCCO[C@@H]1CN(C)Cc1ccc(C(F)(F)F)cc1 | 17.6% (inactive) |
| COc1ccc(Cn2nnnc2C(c2ccccc2OC)N2CCC(C(N)=O)CC2)cc1 (stereo not given) | 1.27% (inactive) |
| COc1ccc(OC)c(C(c2nnnn2Cc2ccccc2)N2CCN(C3CCCCC3)CC2)c1 (stereo not given) | -18.9% (inactive) |
| Cc1cnc(-c2nnc(N(C)C(=O)c3cccnc3)s2)cn1 | 8.39% (inactive) |
| C[C@@H]1CN([C@H](C)CO)C(=O)c2cccc(NS(=O)(=O)c3cccs3)c2O[C@@H]1CN(C)S(=O)(=O)c1ccccc1 | 35.5% [at 21 µM] (inactive) |
| COc1cccc(NC(=O)c2cccc(OC)c2OC)c1 | 24.9% (inactive) |
| CN1C(=O)c2cc(NC(=O)Cc3cccs3)ccc2OC[C@H]2O[C@@H](CC(=O)NCc3ccc(-c4ccccc4)cc3)CC[C@H]21 | -23% (inactive) |
| CCOC(=O)N1CCN(C(=O)CSCC(=O)Nc2nc(-c3ccc4c(c3)OCO4)cs2)CC1 | 33% (inactive) |
| O=C(CSc1ccc2c(c1)OCCO2)Nc1ccc(Br)cc1 | 38.9% (inactive) |
| CC(Oc1ccc(Cl)cc1Cl)C(=O)N(Cc1ccco1)C1CCS(=O)(=O)C1 (stereo not given) | 17.9% (inactive) |
| O=C(C[C@H]1CC[C@H]2[C@@H](COC[C@@H](O)CN2C(=O)c2cc(Cl)cc(Cl)c2)O1)N1CCc2ccccc2C1 | 34.1% (inactive) |
| CS(=O)(=O)N(CCc1ccccc1)CC(=O)N1CCc2ccccc2C1 | -5.43% (inactive) |
